Among all 69,000 compounds or so, about 8,600 (12%) showed an effect of 50% or more. For the sample, strong results were picked, then their nearest neighbours and some compounds at random.
These molecules were tested on Plasmodium berghei (assay: Screen against P. berghei liver stage (PbLuc), transformed with Luciferase, at 10uM). Conditions: tested at 10 uM.
Assay type: functional, HepG2

SMILES	INHIBITION [%]
Cn1nc(C(=O)N2CCOCC2)c2c1CN(CC1CC1)C2	48.4
Cc1noc(C)c1CN1CCN(Cc2ccncc2)c2ncccc2C1	29
O=C(Cc1csc(Cc2ccccn2)n1)NCCCN1CCCC1=O	17.5
Cc1nnc2n1CCN(Cc1csc(-c3ccsc3)n1)C2	14.4
Cc1ncc(CN2CCCC2)c2cc(C(=O)c3ccc(Br)cc3)oc12	44.5
CCc1nnc(CN2CCCC(Cn3nc(C)nc3C)C2)o1 (configuration not stated)	44.9
CCN(CC(=O)NC(C)C)S(=O)(=O)N1CCCC(C)C1 (configuration not stated)	-13.4
c1nc2c(c(C3CC3)n1)CCN(CC1CCOC1)CC2 (configuration not stated)	13.6
COc1cc(C(=O)N(Cc2ccco2)C2CC2)cc2c1OCCO2	-2.37
CCOc1c(CNCCCn2ccnc2)cc(Cl)cc1OC	-9.2
Cc1cc(C(=O)NCC(O)c2c(Cl)cccc2Cl)nn1C (configuration not stated)	25.2
COCCN1CCc2cc(C(=O)NCC3CC3)c(NC(C)C)nc2CC1	51.6
Cc1ccc(N2CC[C@@H]3[C@@H](CO[C@H]3CNC(=O)c3ccco3)C2)nn1	57.1
Cc1occc(=O)c1OCC(=O)N1CCc2ccccc2C1	-8.04
Cc1cc(NCC2(O)CCOCC2)nc2ccccc12	71.7
Cc1ccccc1OC1CCN(CC(=O)Nc2c(C)nn(C)c2C)CC1	52.5
Cc1ccccc1CC(C)(C)NC(=O)CCOc1cccc(C(N)=O)c1	69.7
N#CC1COCCN1C(=O)c1ccc2cc[nH]c2c1 (configuration not stated)	53.3
CS(=O)(=O)N1C[C@@H]2COC[C@H](C(=O)Nc3cnccn3)[C@@H]2C1	45.2

SMILES	INHIBITION [%]
CCOc1ccc(CN(C)C(=O)NC(C)c2nncn2C)cc1 (configuration not stated)	-6.75
NC(=O)Cn1cc(NC(=O)N2CCN(c3ccc(F)cc3)CC2)cn1	7.333
Cc1ccc(NC(=O)Cn2ncc(SCC(N)=O)c(Cl)c2=O)c(F)c1	64.5
CCn1nnc2c1C(COC)CN(Cc1ccco1)C2 (configuration not stated)	-30.1
COCCN1CCc2ncnc(-c3ccccc3)c2CC1	8.66
COc1cnc(C2(O)CCN(C(=O)c3ccco3)CC2)c(OC)n1	29.3
c1coc(CN2CCc3nnc(COc4cncnc4)n3CC2)c1	10.6
COc1ncccc1CN1C[C@@H]2COC[C@]2(COCC(=O)N(C)C)C1	-3.52
Cc1nc(C)n(CC2CN(CCOc3ccc(C#N)cc3)CCO2)n1 (configuration not stated)	42
Cc1nc(-c2ccsc2)ccc1C(=O)NCCN1CCOCC1	48.1
Cc1ccc([C@@H]2CN(S(=O)(=O)N(C)C)C[C@H]2N(C)C)cc1	-11.1
CCN1CC[C@@]2(C(=O)N(C)C)CCN(S(=O)(=O)c3ccccc3)CC[C@@H]12	-89.8
O=S(=O)(CCCN1CCCCC1Cn1cncn1)c1ccccc1 (configuration not stated)	-29.8
COCCn1c2c(ccc1=O)CCN(C(=O)Cc1ccsc1)CC2	27.5
Cc1ccc2nc(C)c(C)c(C(=O)N3CCC4(CCO4)CC3)c2c1	33.3
c1cc(OCc2ccc3c(c2)OCO3)ccc1CNC1CC1	73.4
N#Cc1ccc(CNc2ncc(C#N)cc2Cl)cc1	20.1
O=C1CC2(CCSC2)C(=O)N1Cc1coc(-c2cccc(F)c2)n1 (configuration not stated)	3.03
Cc1ccc(CN2CCOC(c3cnccn3)C2)s1 (configuration not stated)	16.82

SMILES	INHIBITION [%]
CCSCCC(C)N(C)C(=O)c1cc(C)no1 (configuration not stated)	55.2
CC(=O)Nc1ccc(-n2ccc3nc(N4CCCC4)ncc3c2=O)cc1	80.5
O=C(O)c1c(-c2cncnc2)ncc2c1CCN(CC1CCOC1)C2 (configuration not stated)	43
Cc1csc(NC(=O)c2cccnc2N2CCOCC2)n1	-3.39
O=C(O)[C@@H]1CCN(C(=O)c2ccccn2)[C@@H]1c1ccc(F)cc1	-8.58
O=C(Nc1nc2c(s1)CCC2)c1cccnc1N1CCOCC1	34
Cc1noc(C)c1C(=O)N1CCC2(CCc3ccccc3C(=O)N2)C1 (configuration not stated)	9.925
Cn1cc(NC(=O)CCc2ccsc2)ccc1=O	59.3
OCC1(O)CCCN(Cc2ccccc2OCCc2ccccc2)CC1 (configuration not stated)	52.6
COc1ccc(CN2C[C@H]3CCC[C@@H](CN(C)C)[C@H]3C2)cn1	34.6
Cc1ncc(C)c(N2Cc3cnn(Cc4ccc(F)cc4)c3C2)n1	32.5
Cn1ccnc1CNCC1CCCN1c1cccnn1 (configuration not stated)	-31.5
O=C(CC1CC1)N[C@@H]1CN(C(=O)c2ccsc2)C[C@@H]2CCCO[C@@H]21	63.8
CCNc1nc2cn(-c3cccc(OC)c3)c(=O)c-2c[nH]1	-76.4
CS(=O)(=O)N1CCC2(CC1)CN(CC1CCOC1)c1ccccc12 (configuration not stated)	39.4
CC(C(=O)N1CCCC1)N1CCN(c2ncc(Cl)cn2)CC1 (configuration not stated)	13.8
CCCC1(CO)CCCN(C(=O)CN2CCN(CC)CC2)C1 (configuration not stated)	17.4
Cc1nc(C(C)(C)NC(=O)Nc2ccc(C#N)cc2)no1	79.2
Cn1cc(C(=O)N2CCN(c3ncccn3)CC2)ccc1=O	28.8

— ChEMBL document CHEMBL4513216, “Probing the Open Global Health Chemical Diversity Library for Multistage-Active Starting Points for Next-Generation Antimalarials” (ACS Infect Dis, 2020)
